High-throughput results: PubChem, National Center for Advancing Translational Sciences (NCATS)
Hits are enriched below; roughly 2.8% of the tested compounds scored in any of these assays.
Pol eta inh: qHTS for Inhibitors of Polymerase Eta. DNA polymerase eta (Homo sapiens), Q9Y253. recombinant Pol eta, fluorescent DNA replication assay. Potency, µM (series often up to 114 µM), usual class: inhibitors. 390,000 tested, 1.2% active. AID 588591, 2011
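Pol eta (10 nM) was preincubated with compounds for 15 min at room temperature, after which fluorescent replication substrate (50 nM final) was added to start the reaction. Fluorescence was read kinetically at 0 and 10 min.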
POLK inh: qHTS for Inhibitors of Polymerase Kappa; purified Pol kappa, fluorescent DNA synthesis assay, 10 min; DNA polymerase kappa (Homo sapiens), Q9UBT6; Potency, µM (highest dose often 107 µM), hits mostly inhibitors; 400,000 tested, 0.53% active
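Kinetic fluorescence screen: compound preincubated 15 min RT with 10 nM enzyme; 50 nM substrate (final) initiates; reads at 0/10 min.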
Pol iota inh: qHTS for Inhibitors of Polymerase Iota. AID 588590, 2011. DNA polymerase iota (Homo sapiens), Q9UNA4. Potency, µM (titrated, usually from 115 µM), usual class: inhibitors. Pol iota fluorescent replication assay, 10 min. 390,000 tested, 1% active
Target sequence (Q9UNA4 whole entry, looked up): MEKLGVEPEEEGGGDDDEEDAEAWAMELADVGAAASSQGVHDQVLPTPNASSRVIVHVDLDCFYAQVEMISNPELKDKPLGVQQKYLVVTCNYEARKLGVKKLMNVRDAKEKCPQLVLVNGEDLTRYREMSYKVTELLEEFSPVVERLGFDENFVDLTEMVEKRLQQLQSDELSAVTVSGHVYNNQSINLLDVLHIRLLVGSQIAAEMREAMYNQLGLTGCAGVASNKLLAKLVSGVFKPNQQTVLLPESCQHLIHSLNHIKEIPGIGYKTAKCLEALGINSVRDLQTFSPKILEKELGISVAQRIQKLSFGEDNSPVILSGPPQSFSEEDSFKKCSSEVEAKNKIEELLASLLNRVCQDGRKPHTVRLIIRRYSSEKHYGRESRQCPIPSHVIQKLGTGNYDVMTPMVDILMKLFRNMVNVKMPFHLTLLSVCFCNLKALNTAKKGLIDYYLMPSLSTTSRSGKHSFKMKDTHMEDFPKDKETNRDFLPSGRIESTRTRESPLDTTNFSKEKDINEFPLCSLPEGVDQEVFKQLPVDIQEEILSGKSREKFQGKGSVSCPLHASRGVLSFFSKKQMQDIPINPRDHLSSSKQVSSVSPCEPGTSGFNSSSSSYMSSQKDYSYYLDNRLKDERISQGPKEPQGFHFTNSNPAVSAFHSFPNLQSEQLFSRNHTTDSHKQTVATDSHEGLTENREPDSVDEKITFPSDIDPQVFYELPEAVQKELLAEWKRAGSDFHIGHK
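Pol iota at 10 nM preincubated 15 min with compounds at room temperature; reaction started with fluorescent substrate, 50 nM final. Fluorescence read kinetically at 0 and 10 min; buffer-only wells as negative control.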
POLB inh: qHTS Assay for Inhibitors of DNA Polymerase Beta; P06746; Pol beta primer extension/strand displacement, fluorescence kinetic; Potency, µM (doses to about 114 µM), hits mostly inhibitors; 340,000 tested, 1.3% active; AID 485314, 2010
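Preincubation: enzyme (10 nM) with compound, 15 min, RT. Reaction: substrate added to 50 nM final. Reads: 0 and 10 min. Analysis: normalized, Hill fit.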
PI5P4Ka inh: qHTS for Inhibitors of phosphatidylinositol 5-phosphate 4-kinase (PI5P4K); 330,000 tested, 1.2% active; PI5P4Kalpha enzyme, ADP-Glo luminescence, 60 min; hits give low values; max response, %; AID 652105, 2013; active means max response of -50% or lower; inconclusive means between -30% and -50%; inactive means -30% or higher; further: value at the top dose of about 77 µM
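Luminescence from ADP-Glo served as readout of PI5P4Kalpha activity in a qHTS format. Reaction: enzyme, substrate, compound, ATP at 5 microM final, 60 min at RT.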
WRN helicase inh: qHTS for Inhibitors of WRN Helicase | Bifunctional 3'-5' exonuclease/ATP-dependent helicase WRN (Homo sapiens), Q14191 | WRN helicase unwinding, fluorescent forked duplex, kinetic | Potency, µM (top dose mostly 114 µM), most hits filed as inhibitors | 360,000 tested, 0.46% active; further: nearly all actives have a fitted effect of over 55% in size
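Fluorescence dequenching readout, ex 525 nm/em 598 nm, kinetic mode: forked duplex DNA (100 nM final) with adjacent fluorophore and quencher unwound by WRN (20 nM final) with 2 mM ATP. Compound preincubation 15 min, room temperature.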
Hits are given with their value; 0 = inactive; ? = inconclusive; - = no result shown; [ ] = another dose, or the depositor's remark. Unless noted, the call rests on the fitted dose curve; in most records, active means well fitted curve in the direction sought with a large enough effect; inconclusive means small, poorly fitted or top-dose-only effect, or another doubt; inactive means no such curve, though single readings can be large; an effect the other way counts as inactive or inconclusive.

SMILES	Pol eta inh	POLK inh	Pol iota inh	POLB inh	PI5P4Ka inh	WRN helicase inh
Cc1ccc(NC(=O)CN(C)C(=O)CCC(=O)c2cccs2)cc1	?	0	?	17.8µM	?	0
CN(C)c1ccc(/C=C/c2ccnc3cc(Cl)ccc23)cc1	-	0	0	-	-	-
C[N+]1(CC(=O)c2ccc(Br)cc2)CCOCC1	-	0	0	-	-	-
O=C(CC1S/C(=N/N=C/C=C/c2ccccc2)NC1=O)Nc1ccc(C(=O)O)cc1 (stereo not drawn)	0	0	0	0	-77	0
Cc1ccc(NC(=O)CSc2ccc3c(c2)OCCO3)nc1	0	0	0	-	0	0
O=C(Cn1cnc2c(nnn2-c2cccc(F)c2)c1=O)Nc1ccc2c(c1)OCCO2	0	0	0	0	0	?
CC(=O)Nc1ccc(NC2=CC(=O)c3ccccc3C2=O)cc1	?	0	0	0	0	0
CC(=O)Nc1ccc(S(=O)(=O)Nc2cccc(-n3cnnn3)c2)cc1	0	0	0	0	0	0
CCNc1ccccc1CP(=O)(c1ccccc1)c1ccccc1O (stereo not drawn)	0	0	14.1µM	50.1µM	?	?
C/C(CC(=O)Nc1cccc(Cl)c1Cl)=N\NC(=O)c1ccccc1C	0	0	0	50µM	0	0
O=C(NCc1ccc(F)cc1)c1ccc(CS(=O)(=O)c2ccc(Cl)cc2)o1	0	0	0	?	-	-
CC1=NN(c2ccccc2)C(=O)/C1=C\c1ccc(Br)s1	89µM	0	?	0	0	0[11.6 µM]
Cc1ccc(NC2=CC(=O)c3sc(C)nc3C2=O)cc1	-	0	-	-	-	-
Cc1ccccc1C(=O)OCC(=O)NCc1ccco1	?	0	50µM	-	?	?
CCn1nnc2sc3c(c2c1=O)CCC(C)C3 (stereo not drawn)	0	0	0	0	0	0
Cc1cc(C)n2nc(C(=O)OCC(=O)c3ccccc3Cl)nc2n1	?	0	0	-	0	0
COc1cccc(NC(=O)NNC(=O)CCc2ccc(O)c(O)c2)c1	0	25.1µM	39.8µM	0	0	0
CCOC(=O)C1CCCN(C(=O)CSc2nc(C)cc(C)n2)C1 (stereo not drawn)	0	0	0	0	0	0
O=C(Cn1sc2ccccc2c1=O)Nc1ccc(Cl)cc1	0	-	-	-	-82	0
Cc1ccc(/C=C(\CCC(=O)O)c2nc3ccccc3s2)cc1[N+](=O)[O-]	0	0	0	0	0	0
COc1ccc(/C=N/NC(=O)c2cc3cc(OC)c(OC)cc3[nH]2)cc1	?	0	0	6.31µM	0	?
Cc1ccc(NC(=O)c2cnn(-c3ccc(C)c(C)c3)c2C2CCN(C(=O)OC(C)(C)C)CC2)c(C)c1	0	0	0	0	-	-
O=C(NNC(=O)c1ccc2ccccc2c1)Nc1ccc(F)cc1	0	0	?	45µM	0	0
Cc1noc2ncnc(NCc3ccc(Cl)cc3)c12	0	0	0	0	-	-
O=c1cc(-c2ccccc2O)oc2cc(O)cc(O)c12	-	0[19.4 µM]	-	-	-	-
CC(C)CNC(=O)COC(=O)c1c2c(nc3ccccc13)/C(=C/c1cccs1)CC2	?	0	?	18µM	0	0
N[C@H](C(=O)O)[C@H](Cc1ccccc1)C(=O)O	-	0	-	-	-	-
N#Cc1ccc2c(=O)n(-c3ccccc3)sc2c1	0	-	-	-	-85	0
Cc1ccc(-c2nnn(CC(=O)Nc3ccc4nn(-c5ccccc5)nc4c3)n2)o1	0	0	0	22µM	0	0
COc1ccc(C2CC(=O)C(CS(=O)(=O)c3ccccc3)C(=O)C2)cc1 (stereo not drawn)	0	0	0	0	?	0
